According to PubChem BioAssay (EPA / NIEHS):
Active and inactive are the calls of the source. How the source made its calls: active means hit-call score of the fitted dose curve at least 0.9, where 1 is the maximum; inactive means score below 0.9.

Legend:
[1] = ATG_E_Box_CIS: Attagene CIS-FACTORIAL HepG2 Assay for human Enhancer Box (E-box) (AID 2282936); conditions: HepG2 E-box cis-reporter transcription, actives raise or lower the signal
Method in brief: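 Transiently transfected HepG2, endogenous TF-driven reporters, 24 h dosing. Readout: RT-PCR plus capillary electrophoresis of fluorescent reporter fragments. Gain or loss of signal fitted bidirectionally against DMSO baseline.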

[2] = ATG_M_61_CIS: Attagene CIS-FACTORIAL HepG2 Assay for M61 Transcription Factor (Internal Marker) (AID 2282937); conditions: HepG2 Attagene CIS-FACTORIAL M61 internal marker reporter; actives raise or lower the signal
Method in brief: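 HepG2 cells transiently transfected with cis-element-driven multiple reporter transcription units, dosed for 24 h. Reporter mRNA measured by RT-PCR, 6-FAM primer-extension labelling, HpaI digestion and capillary electrophoresis; bidirectional fit versus DMSO baseline.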

[3] = ATG_EGR_CIS: Attagene CIS-FACTORIAL HepG2 Assay for human Early Growth Response 1 (EGR1) (AID 2282938); conditions: HepG2 Attagene CIS-FACTORIAL EGR reporter mRNA; actives raise or lower the signal
Method in brief: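 HepG2 cells transiently transfected with cis-promoter-driven multiplexed reporter transcription units; reporter mRNA measured 24 h after compound dosing by RT-PCR, 6-FAM primer extension, HpaI digestion and capillary electrophoresis. Bidirectional fit versus DMSO baseline.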

[4] = ATG_M_19_CIS: Attagene CIS-FACTORIAL HepG2 Assay for M19 Transcription Factor (Internal Marker) (AID 2282939); conditions: HepG2 Attagene CIS-FACTORIAL M19 internal marker reporter; actives raise or lower the signal
Method in brief: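 Transfect HepG2 with MRTU reporter library → dose chemical, 24 h → isolate total RNA, reverse-transcribe with oligo(dT) → PCR, 6-FAM label, HpaI cut (2 h, 37 C) → capillary electrophoresis. Bidirectional fit vs DMSO.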

[5] = ATG_ERE_CIS: Attagene CIS-FACTORIAL HepG2 Assay for Estrogen Response Element (ERE) (AID 2282940); conditions: HepG2 ERE cis-reporter, Attagene RNA transcript; actives raise or lower the signal
Method in brief: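 Transient MRTU transfection of human HepG2; cis-element promoters; 24 h dosing; total RNA → RT (oligo dT) → PCR → 6-FAM primer extension → HpaI digest → CE fluorescence. Bidirectional fit, DMSO baseline.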

[6] = ATG_Ets_CIS: Attagene CIS-FACTORIAL HepG2 Assay for human Erythroblast Transformation Specific (ETS) (AID 2282941); conditions: HepG2 ETS cis-reporter transcription, actives raise or lower the signal
Method in brief: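 Multiplexed reporter transcript profiling: HepG2, 24 h treatment, total RNA to cDNA, PCR, 6-FAM labelling, HpaI cut, capillary electrophoresis. Gain- or loss-of-signal fitted against DMSO.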

[7] = molecular target: Hepatocyte nuclear factor 3-beta (Homo sapiens) (UniProt Q9Y261); experiment: ATG_FoxA2_CIS: Attagene CIS-FACTORIAL HepG2 Assay for human Forkhead box A2 (FOXA2) (AID 2282942); conditions: HepG2 cis-reporter transcription factor activity, 24 h; actives raise or lower the signal
Chain of Hepatocyte nuclear factor 3-beta (Homo sapiens) (Q9Y261 whole entry, looked up): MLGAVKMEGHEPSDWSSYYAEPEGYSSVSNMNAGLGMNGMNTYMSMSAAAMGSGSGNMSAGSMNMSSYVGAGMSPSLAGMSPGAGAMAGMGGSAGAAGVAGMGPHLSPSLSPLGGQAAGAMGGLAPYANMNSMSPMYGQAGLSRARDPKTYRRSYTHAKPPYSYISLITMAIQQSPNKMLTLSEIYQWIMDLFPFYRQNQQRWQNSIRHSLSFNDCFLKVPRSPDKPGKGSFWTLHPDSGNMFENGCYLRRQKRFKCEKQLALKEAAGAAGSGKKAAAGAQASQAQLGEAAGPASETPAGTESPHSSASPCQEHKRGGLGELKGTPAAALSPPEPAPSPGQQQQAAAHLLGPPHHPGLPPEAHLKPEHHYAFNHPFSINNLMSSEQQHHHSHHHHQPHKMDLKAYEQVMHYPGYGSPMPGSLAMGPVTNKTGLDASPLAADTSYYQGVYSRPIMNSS
Method in brief: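 HepG2 cells transiently transfected with multiple cis-regulated reporter transcription units, dosed for 24 h. Reporter mRNA measured by RT-PCR, 6-FAM labelling, HpaI digestion and capillary electrophoresis; bidirectional fitting against DMSO baseline.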

[8] = ATG_FoxO_CIS: Attagene CIS-FACTORIAL HepG2 Assay for human Forkhead box O (FoxO) (AID 2282943); conditions: HepG2 Attagene cis-reporter, FoxO element, mRNA; actives raise or lower the signal
Method in brief: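 Transfected HepG2 reporter cells exposed to test chemical for 24 h; reporter RNA measured by reverse transcription, PCR and fluorescent capillary electrophoresis; curves fitted for increases and decreases against DMSO.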

[9] = ATG_GATA_CIS: Attagene CIS-FACTORIAL HepG2 Assay for human GATA Binding Protein (AID 2282944); conditions: HepG2 GATA cis-element reporter, Attagene multiplex mRNA; actives raise or lower the signal
Method in brief: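 Transient MRTU transfection, HepG2, 24 h compound exposure. Total RNA → oligo(dT) RT → PCR → 6-FAM primer extension → HpaI cut → CE. Bidirectional fit vs DMSO.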

[10] = ATG_GLI_CIS: Attagene CIS-FACTORIAL HepG2 Assay for human Zinc Finger Protein GLI1 (AID 2282945); conditions: HepG2, Attagene cis-factorial reporter mRNA, GLI element; actives raise or lower the signal
Method in brief: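 Transiently transfected HepG2 cells report endogenous transcription factor activity via cis-element-driven reporter units. After 24 h compound exposure, reporter mRNA was measured by RT-PCR with capillary electrophoresis; bidirectional fitting against DMSO baseline.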

Structure (SMILES)	outcome [1]	outcome [2]	outcome [3]	outcome [4]	AC50 [5]	outcome [6]	outcome [7]	outcome [8]	outcome [9]	outcome [10]	outcome [5]	AC50 [3]	AC50 [10]	AC50 [6]
CCOP(=S)(OCC)SCSc1ccc(Cl)cc1	inactive	inactive	inactive	inactive	4.21 µM (active)	inactive	inactive	inactive	inactive	inactive	–	–	–	–
CCCCN(CCCC)SN(C)C(=O)Oc1cccc2c1OC(C)(C)C2	inactive	inactive	inactive	inactive	14.7 µM (active)	inactive	inactive	inactive	inactive	inactive	–	–	–	–
Cc1ccc(C(=O)Cl)cc1	inactive	inactive	inactive	inactive	–	inactive	inactive	inactive	inactive	inactive	inactive	–	–	–
CSC(C)(C)C=NO	inactive	inactive	inactive	inactive	–	inactive	inactive	inactive	inactive	inactive	inactive	–	–	–
O=P1(N(CCCl)CCCl)NCCCO1 (stereo not given)	inactive	inactive	inactive	inactive	3.3 µM (active)	inactive	inactive	inactive	inactive	inactive	–	–	–	–
O=P(Oc1ccccc1)(Oc1ccccc1)Oc1ccccc1	inactive	inactive	–	inactive	9.81 µM (active)	inactive	inactive	inactive	inactive	–	–	33.4 µM (active)	53.3 µM (active)	–
NC(=O)C(F)(F)C(F)(F)F	inactive	inactive	inactive	inactive	–	inactive	inactive	inactive	inactive	inactive	inactive	–	–	–
c1ccc2c(c1)sc1ccccc12	inactive	inactive	inactive	inactive	125 µM (active)	inactive	inactive	inactive	inactive	inactive	–	–	–	–
c1nc[nH]n1	inactive	inactive	inactive	inactive	29 µM (active)	inactive	inactive	inactive	inactive	inactive	–	–	–	–
O=C(O)C(F)(F)OC(F)(F)C(F)(F)OC(F)(F)C(=O)O	inactive	inactive	inactive	inactive	–	inactive	inactive	inactive	inactive	inactive	inactive	–	–	–
CCCCc1ccc(O)cc1	inactive	inactive	inactive	inactive	7.43 µM (active)	inactive	inactive	inactive	inactive	inactive	–	–	–	–
CC(O)C#N (stereo not given)	inactive	inactive	inactive	inactive	–	inactive	inactive	inactive	inactive	inactive	inactive	–	–	–
O=c1ssc(Cl)c1Cl	inactive	inactive	–	inactive	–	–	inactive	inactive	inactive	–	inactive	60.3 µM (active)	59.1 µM (active)	52.1 µM (active)
